The full list was thinned out, with hits kept by preference.
ERK EGF block: EGF-driven ERK pathway inhibition; 130,000 tested, 0.41% active; Potency, µM (highest dose often 11.5 µM), usual class: inhibitors; HEK293-V1b, EGF-stimulated phospho-ERK AlphaScreen; active = well fitted inhibition curve with a large enough effect; also: nearly all actives have a fitted effect of over 55% in size
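Stably V1b-transfected HEK293 cells; 30 min compound, then EGF 25 nM final for 5 min at 37C; 10 min lysis; phospho-ERK by AlphaScreen after 5 hr beads at room temperature.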
A number is an active result; 0 = inactive; ! = not active in a repeat.

SMILES	ERK EGF block
CCOC(=O)Cc1csc(NC(=O)/C=C/c2ccc(Br)o2)n1	35µM
Cc1sc2ncnc(N)c2c1C	0
COc1cc(/C=N/Nc2cc(C)nc(NS(=O)(=O)c3ccc(C)cc3)n2)ccc1O	0
Cn1c(N=Nc2ccc(N3CCOCC3)cc2)[n+](C)c2ccccc21	16µM
COc1ccc2nc3cccc(OC)c3nc2c1	0
CCCCCC1=C2CNC(CC(C)C)(C(=O)OC)C=C2C(C)C1=O (configuration not stated)	0
C/C(=N\NC(=O)c1ccccc1)c1nc2ccccc2n1C	0
OCCN1CCN(c2nc(NCc3ccco3)c3ccccc3n2)CC1	0
CCOC(=O)CNc1oc(-c2ccccc2)nc1-c1ccccc1	0
CCNc1ccc(C(=O)OCC(=O)NC(C)c2ccccc2)cc1[N+](=O)[O-] (configuration not stated)	0
COc1ccc(/C=C(\C#N)c2cc(OC)c(OC)cc2[N+](=O)[O-])cc1	0
N#C/C(=C\c1ccc(-c2ccccc2)cc1)c1nc(-c2ccco2)cs1	0
FC(F)Oc1cccc(NC(=S)N2CCN(c3ccccn3)CC2)c1	0
CN(/N=C/c1ccc([N+](=O)[O-])o1)c1ccccc1	25.1µM
O=C(CCCCl)NC(=S)Nc1ccc(CN2CCOCC2)cc1	0
CCCCCCCCNC(C)C(O)c1ccc(SC(C)C)cc1 (configuration not stated)	35µM!
CC(C)CCCC(C)C1CCC2C3CC[C@H]4CC(=O)CC[C@@]4(C)C3CC[C@@]12C (some centres not stated)	0
COC(=O)N/N=C/c1ccc([N+](=O)[O-])o1	0
O=C(O)[C@H]1C[C@@H](CP(=O)(O)O)CCN1	0
CCCN1C(=O)/C(=C\C=C2/C=CN(CC)c3ccccc32)SC1=S	0
COc1ccc(C2c3c(ncn(CCCO)c3=N)Oc3ccc4ccccc4c32)cc1OC (configuration not stated)	0
CC1=NN(c2ccccc2)C(=O)/C1=C/c1cccs1	0
CCOC(=O)c1sc(-c2ccccn2)nc1C	0
CC[C@H](Cc1c(I)cc(I)c(N)c1I)C(=O)O	0
O=C(c1cnccn1)N1CCC[C@@]2(CCN(Cc3nccs3)C2)C1	0
SMILES	ERK EGF block
CC1(C)C[C@@H]2C(=O)CCC3O[C@@]3(C)CCC21 (some centres not stated)	0
N#Cc1cccc(-c2nc(N3CCNCC3)c3ccccc3n2)c1	0
Cc1cccc(Nc2nc(NCc3ccco3)c3ccccc3n2)c1	28µM
COc1ccccc1/C=C/C(=O)N1CCCC1	0
CCCONC(=O)Nc1ccccc1[N+](=O)[O-]	0
C(=N\Nc1nc2ccccc2[nH]1)/c1cccc2nccnc12	0
O=C(NC(=S)N1CCCCC1)c1cccnc1	0
N#Cc1ccc(NC(=O)Nc2cccc(C#N)c2)cc1	0
COc1ccc(OC)c(-n2c(=S)[nH]c3cc(C(=O)N(C)Cc4ccccc4)ccc3c2=O)c1	0
CC1=C2C(O)C(=O)OC3CC4C(C)(C)C(=O)C=C[C@]4(C)C(CC1)[C@@]23C (some centres not stated)	0
O=[N+]([O-])c1ccc(O)c(Nc2ncnc3ccccc23)c1	0
S=c1nc(-c2csc3c2CCCC3)[nH][nH]1	0
CC1=NN(c2ccccc2)C(=O)/C1=C\c1ccc(Br)s1	28µM
CC1=NN(c2ccccc2)C(=O)/C1=C\c1cc(C)n(-c2cccnc2)c1C	0
CCOc1ccc(-c2cc(C(=O)NCC3CCCO3)c3ccccc3n2)cc1 (configuration not stated)	0
O=C(NC(c1ccccc1)c1ccccn1)c1cccc([N+](=O)[O-])c1 (configuration not stated)	0
CCOC(=O)Nc1ccc2nc(N3CCCCCC3)sc2c1	0
CC1(C)Cc2c(c(N3CCOCC3)nc3sc(-c4ccc(C(=O)O)o4)c(N)c23)CO1	0
O=[N+]([O-])c1ccccc1N/N=C1\CC2CC=CC12 (configuration not stated)	13µM
CCCCCCCCCCCCCCCCOCC(CO)OC(C)=O (configuration not stated)	0
COc1ccc(C(CCN2CCCCC2)c2c(O)cc(OC)cc2OC)cc1 (configuration not stated)	0
COc1ccccc1Nc1nc(-c2ccc3c(c2)NC(=O)CO3)cs1	0
CN(C)c1cccc2c1C(=O)c1ccccc1C2=O	13µM
Cc1cccc(OCC(=O)N2CCN(c3nnc(-c4ccccc4)c4ccccc34)CC2)c1	0
COc1cc(C(=O)N2CCN(c3ccccc3OC)CC2)c([N+](=O)[O-])cc1OC	0
SMILES	ERK EGF block
Cc1ccc2c(c1)-c1c(ssc1=S)C(C)(C)N2C(=O)c1ccco1	13µM
CC(C)N(CC(=O)Nc1ccc(Cl)cc1C(F)(F)F)C(=O)CCl	0
COc1ccccc1CN1CCC2(CC1)CCN(C(=O)c1c(C)noc1C)CC2	0
CC1(C)CC(C(CCN(Cc2ccccc2)C(=O)c2ccco2)c2ccc(F)cc2)CCO1 (configuration not stated)	22.4µM
O=C(COc1ccccc1Cl)NC(=S)Nc1ccc(CN2CCOCC2)cc1	0
C#CCNC(=O)C(C)c1ncc(C(F)(F)F)cc1Cl (configuration not stated)	0
Oc1ccc(Nc2ncnc3scc(-c4ccccc4)c23)cc1	22.4µM
Cc1cc(C)nc(N2CCCC(CCC(=O)NCc3ccc(F)c(F)c3)C2)n1 (configuration not stated)	0
O=C1c2ccccc2C(=O)c2c(NCCCN(CCO)CCO)cccc21	28µM
O=C(Nc1cc(C(F)(F)F)cc(C(F)(F)F)c1)Nc1cnn(-c2ccc([N+](=O)[O-])cc2)c1C(F)(F)F	0
O=C(NCc1ccc(Cl)cc1)c1ccc(CSc2nc3ccncc3[nH]2)cc1	0
CC1(N(O)/C=C2\C=CC=CC2=O)CCCCC1=O (configuration not stated)	0
CC1=NN(c2ccccc2)C(=O)C1=C(C)C	0
COc1ccc(NC(=O)Nc2cnccn2)cc1	0
Cc1cccc(NC(=O)c2ccc(NC(C)c3ccccc3)c([N+](=O)[O-])c2)n1 (configuration not stated)	14µM
CCOC(=O)N1CCN(C(=O)CSc2ccc3nnc(-c4cccnc4)n3n2)CC1	0
COc1ccc(N2CCN(C(=S)Nc3ccc(C)cc3C)CC2)cc1	0
Cc1csc(SC(C)c2nc3scc(-c4ccccc4)c3c(=O)[nH]2)n1 (configuration not stated)	0
COc1ccc2c(=O)cc(-c3ccc(O)cc3)oc2c1	0
CCCCC(C)(O)C/C=C/[C@H]1[C@H](O)CC(=O)[C@@H]1CCCCCCC(=O)O (some centres not stated)	0
O=[N+]([O-])c1ccc(N/N=C/c2ccccc2)c(F)c1	0
Cc1ccc(Nc2c([N+](=O)[O-])c(=O)oc3ccccc23)cc1	0
O=C(N/N=C1\CC2CC=CC12)c1ccccc1Cl (configuration not stated)	0
O=[N+]([O-])c1cc(C(F)(F)F)cc([N+](=O)[O-])c1NCCCN1CCOCC1	0
CCCCC(=O)Nc1nnc(CCOC)s1	0
C[C@@H]1OC(OC2CC[C@@]3(C)C(CC[C@@]4(C)C3CC=C3C5CC(C)(C)CC[C@]5(C(=O)OC5OCC(O)[C@@H](O)[C@@H]5OC5O[C@@H](C)[C@H](O[C@H]6OC(CO)C(O)C(O)C6O)C(O)C5O)C(O)C[C@@]34C)C2(C)C)C(O)C(O)[C@H]1OC1OCC(O)C(O)[C@H]1O (some centres not stated)	14µM
COc1ccc(N2CCC(CNC(=S)Nc3cc(C)cc(C)c3)C2)cc1 (configuration not stated)	14µM
CCN(CC)c1ccc(/C=N/N2CCN(Cc3ccc(Cl)cc3)CC2)c(O)c1	14µM

Assay outcomes deposited in PubChem BioAssay by National Center for Advancing Translational Sciences (NCATS).
